Screening data as filed in PubChem BioAssay.
HT1080 IDH1KD tx = toxicity to HT-1080 IDH1 knockdown cells (counter line). HT-1080 IDH1 knockdown viability, ATP luminescence, 48 h. Potency, µM (top dose mostly 46.1 µM), usual class: cytotoxic. 360,000 tested, 2% active. AID 686971
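Using the IDH1-knockdown HT-1080 line run in the same batch and compound series as the NT line, viability after 48 h at 37 °C was determined by CellTiter-Glo luminescence and expressed as % activity.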
uPA surface inh = blocks generation of uPA at the cell surface; cell surface uPA generation assay, qHTS; Potency, µM (titrated, usually from 38.3 µM), actives largely listed as inhibitors; 330,000 tested, 0.31% active; AID 540303; active = well fitted inhibition curve with a large enough effect; inconclusive = small, poorly fitted or top-dose-only effect; inactive = no such curve, though single readings can be large or run the other way; tested in mouse RAW 264.7 cells; note: nearly all actives have a fitted effect of over 55% in size
IL-1B inflam inh = blocks inflammasome-driven IL-1 beta release; AID 743279; activity change, % at 57.5 µM; 360,000 tested, 4.7% active; THP-1 LPS/ATP IL-1B secretion, AlphaLISA, 16 h; hits give low values; in the data active = activity change below about -50%; inconclusive = mostly about -30% to -49%
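Secreted IL-1B measured by AlphaLISA bead assay after 16 h compound exposure of THP-1 cells; compounds (final up to 57.5 uM) added 1 h before LPS (250 ng/mL) and ATP (1.25 mM) stimulation; lower signal means less secretion.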
TDP1 cell CPT = DT40-hTDP1 cell growth loss with CPT; Potency, µM (series often up to 46.2 µM), hits mostly inhibitors; chicken DT40 Tdp1-/-;hTDP1 cells + 20 nM CPT, ATP luminescence, 48 h; 420,000 tested, 12% active; note: nearly all actives have a fitted effect of over 55% in size
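Chicken DT40 Tdp1-/- cells stably complemented with human TDP1 were seeded at 400 cells/well in medium containing 20 nM camptothecin, exposed to pin-transferred compounds, and grown at 37 °C for at least 48 hr. Viability was read as ATP luminescence.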
HT1080NT lethal = kills 2HG-producing HT-1080-NT fibrosarcoma cells; HT-1080-NT fibrosarcoma viability, CellTiter-Glo ATP luminescence, 48 h; Potency, µM (doses to about 46.1 µM), actives largely listed as cytotoxic; 360,000 tested, 1.6% active; AID 686970;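 note: NT is the 2HG producing partner of a matched IDH1 knockdown line; nearly all actives have a fitted effect of over 55% in size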
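Compounds were tested in concentration-response format on HT-1080-NT cells for 48 hours at 37 degrees C. Cell viability came from CellTiter-Glo luminescence; curves were classified by r2, response magnitude and activity.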
TDP1 cell noCPT = qHTS for Inhibitors of human tyrosyl-DNA phosphodiesterase 1 (TDP1): qHTS in cells in absence of CPT. Potency, µM (highest dose often 46.2 µM), hits mostly inhibitors. DT40 Tdp1-/- hTDP1 cells, no CPT, ATP luminescence, 48 h. 420,000 tested, 15% active; note: nearly all actives have a fitted effect of over 55% in size
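Luminescent ATP content (CellTiter-Glo) served as the growth readout. Knockout chicken DT40 cells expressing human TDP1 were exposed to compounds without camptothecin for a minimum 48 hr at 37 °C.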
Numbers stand for hits; . = inactive; ? = inconclusive; / = not tested or not shown; [ ] = remark or other dose. The list is not random: actives were taken first. Their share in the collection is about 19%. Unless noted, calls come from the whole dose curve; as a rule, active = well fitted curve in the direction sought with a large enough effect; inconclusive = small, poorly fitted or top-dose-only effect, or another doubt; inactive = no such curve, though single readings can be large; an effect the other way counts as inactive or inconclusive.

SMILES	HT1080 IDH1KD tx	uPA surface inh	IL-1B inflam inh	TDP1 cell CPT	HT1080NT lethal	TDP1 cell noCPT
Cc1c(C(=O)NCC(C)(C)N2CCOCC2)cnn1-c1ncc2c(n1)-c1ccccc1CCC2	/	/	/	.	/	.
CCc1nnc(NC(=O)CSc2ccc(-c3cccs3)nn2)s1	.	.	.	.	.	.
O=C(OCc1ccccc1)N1CCC2CC1c1cc(NCCc3ccccc3)ccc12 (configuration not stated)	.	.	.	?	.	?
O=c1nc2ccccc2c2n1C[C@H](CN1CCN(c3ccccc3)CC1)N2	/	/	/	.	/	.
O=C(CCl)NCc1cc(-c2ccc(Cl)cc2)no1	9.2µM	.	-75.1	10.3µM	11.6µM	18.4µM
Cc1c(C(=O)Nc2c(F)cccc2F)sc2ncn(CC(=O)N3CCCCC3)c(=O)c12	.	.	.	.	.	.
CC(C)c1ccc(NC(=O)NN2CCOCC2)cc1	.	.	.	.	.	.
CSc1nc(C2CC2)cc(-c2cccs2)c1C#N	?	.	?	.	32µM	.
COc1ccccc1C=CC(=O)C=Cc1ccccc1OC	13µM	.	-104.3	4.61µM	?	3.26µM
CC(O)CNCCCOc1ccc(Cl)cc1C(C)(C)C (configuration not stated)	?	.	-66	13µM	18µM	13µM
CCN=C1NN=C(c2c[nH]c3ccccc23)CS1	.	.	-105.7	.	.	.
Cc1cccc2sc(NNC(=O)C3=COCCO3)nc12	.	.	.	13µM	.	?
COCCn1c(=O)c(-c2ccc(F)c(F)c2)nc2cncnc21	/	/	/	.	/	.
O=C(Nc1ccc2c(c1)OCO2)c1cc(-c2cccc(O)c2)on1	12µM	.	.	.	23µM	.
CC(NC(=O)Cn1ccsc1=N)C12CC3CC(CC(C3)C1)C2 (configuration not stated)	.	.	-59	16µM	?	23µM
Cc1cccc(NC(=O)Cn2nnc(C(=O)NCc3cccs3)c2N)c1C	.	.	.	.	.	?
CCOC(=O)c1cc2c(=O)n3ccccc3nc2n(Cc2ccco2)c1=NC(=O)c1c(F)cccc1Cl	/	/	/	?	/	21µM
Cc1ccc(S(=O)(=O)Nc2ccc3cn[nH]c3c2)c(C)c1	.	.	.	?	.[9.24 µM]	.
O=C(/C=C/c1cn(CC(O)CN2CCCCC2)c2ccccc12)c1cccs1 (configuration not stated)	?	.	-68	?	?	16µM
O=C(NCCc1c[nH]c2ccccc12)c1cc(S(=O)(=O)N2CCCCC2)ccc1N1CCOCC1	.	.	.	?	.	13µM
CC(C)COc1ccc(C(=O)Nc2ccc(N3CCOCC3)cc2N2CCOCC2)cc1	.	.	.	18µM	.	16µM
COc1cc(C(=O)Oc2ccccc2/C=N/NC(=O)c2ccc(Cl)cc2Cl)cc(OC)c1OC	?	.	.	0.65µM	?	0.92µM
COC(=O)CN1C(=O)C(O)(CC(=O)c2ccc(C)cc2)c2cc(Br)ccc21 (configuration not stated)	.	.	.	?	.	.
O=c1c2cnn(-c3ccc(Cl)cc3)c2ncn1Cc1ccc(Cl)cc1Cl	/	/	/	.	/	?
O=C(COC(=O)CCS(=O)(=O)c1ccc(F)cc1)NC1CCCCC1	.	.	.	.	.	.
SMILES	HT1080 IDH1KD tx	uPA surface inh	IL-1B inflam inh	TDP1 cell CPT	HT1080NT lethal	TDP1 cell noCPT
O=C(O)COc1ccccc1C(Nc1ccccn1)c1cc(Cl)c2cccnc2c1O (configuration not stated)	.	.	.	.	.	?
Cc1c(Cc2ccc3c(c2)OCO3)sc(NC(=O)C2CC2)c1C(N)=O	.	.	.	10µM	.	10µM
CCCOc1ccc(/C=N/NC(=S)Nc2ccccc2[N+](=O)[O-])c(O)c1	15µM	.	.	5.8µM	9.2µM	5.2µM
C[C@H]1CN([C@@H](C)CO)C(=O)CCCn2cc(nn2)CO[C@@H]1CN(C)C(=O)Nc1ccc(N2CCN(C)CC2)cc1	.	/	.	.	.	.
CC(=O)c1nn(-c2cccc(Br)c2)cc1C(=O)c1ccc(Br)cc1	.	.	.	13µM	.	12µM
c1ccc2c(c1)oc1c(-c3cccc4nccn34)cccc12	?	/	.	13µM	?	?
O=C(c1cccc([N+](=O)[O-])c1)N1CCN(CCc2ccncc2)CC1	/	/	/	.	/	.
CC(=O)c1ccc(NC(=O)C(Cc2ccccc2)NS(=O)(=O)c2ccc3c(c2)CCC(=O)N3)cc1 (configuration not stated)	/	/	/	.	/	.
COc1ccc(C(=O)N/N=C/c2c[nH]c3ccccc23)cc1	.	.	.	.	.	.
COC(=O)c1ccccc1CCC(C)=O	.	.	.	?	.	16µM
Cc1cc(S(=O)(=O)NCC(c2ccc(N(C)C)cc2)N2CCOCC2)ccc1F (configuration not stated)	/	/	/	.	/	.
CN(c1ccccc1)c1ccc(/C=C/[N+](=O)[O-])cc1	5.8µM	.	-107.4	23.1µM	5.17µM	20.6µM
CCOC(=O)c1ccc(NS(=O)(=O)c2ccc(Br)s2)cc1	/	/	/	.	/	.
O=C(O)CCC(=O)N1CCc2c([nH]c3ccccc23)C1C(F)(F)F (configuration not stated)	.	.	.	.	.	.
COc1cc2oc(=O)cc(-c3cccc(-c4ccc(C(F)(F)F)cc4)c3)c2c(OC)c1OC	.	.	.	23.1µM	.	14.6µM
CCOC(=O)c1ccc(N2C(=O)c3n[nH]c(C)c3C2c2ccc(C(C)(C)C)cc2)cc1 (configuration not stated)	/	/	/	.	/	?
COc1ccccc1C1CC(c2ccco2)=NN1S(C)(=O)=O (configuration not stated)	.	.	.	21µM	.	?
O=C(CSc1ncc2c(n1)-c1cc(Cl)ccc1N(Cc1ccccc1)S2(=O)=O)Nc1ccc(F)cc1F	/	/	/	18µM	/	?
COc1ccc(Cc2nc(C(=O)Nc3ccccc3)cs2)cc1	.	.	-54	.	?	?
Clc1ccc2c(N3CCOCC3)ccnc2c1	.	.	.	.	.	?
CC(C)(C(=O)N1CCC1(C)C(=O)NS(=O)(=O)c1cccc(C#N)c1)c1ccccc1 (configuration not stated)	.	/	.	.	.	.
Cc1ccc(S(=O)(=O)c2[nH]c(-c3ccccc3)nc2SC(C)C(=O)O)cc1 (configuration not stated)	/	/	/	.	/	?
